Assay results as given in PubChem BioAssay AID588847 (Broad Institute, 2011).
Potency and affinity values are given separately. Active and inactive are the calls of the source.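 The calls were made as follows: active = compounds lowering luciferase light with a fitted half-maximal dose at most twice the top tested dose; inconclusive = flat fit inhibiting 30 to 70%, or unreliable fit; inactive = the rest.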

Biological target: Luciferin 4-monooxygenase (Photuris pensylvanica) (UniProt Q27757)
Assay: firefly luciferase enzyme inhibitors, dose response, counter-screen for HSF-1 reporter inhibitor project, biochemical, Cell Titer Glo, luminescence, cherry-picks (AID 588847)
Details: ATP; series mostly up to 26 µM

Luciferin 4-monooxygenase (Photuris pensylvanica), sequence (Q27757 whole entry, looked up): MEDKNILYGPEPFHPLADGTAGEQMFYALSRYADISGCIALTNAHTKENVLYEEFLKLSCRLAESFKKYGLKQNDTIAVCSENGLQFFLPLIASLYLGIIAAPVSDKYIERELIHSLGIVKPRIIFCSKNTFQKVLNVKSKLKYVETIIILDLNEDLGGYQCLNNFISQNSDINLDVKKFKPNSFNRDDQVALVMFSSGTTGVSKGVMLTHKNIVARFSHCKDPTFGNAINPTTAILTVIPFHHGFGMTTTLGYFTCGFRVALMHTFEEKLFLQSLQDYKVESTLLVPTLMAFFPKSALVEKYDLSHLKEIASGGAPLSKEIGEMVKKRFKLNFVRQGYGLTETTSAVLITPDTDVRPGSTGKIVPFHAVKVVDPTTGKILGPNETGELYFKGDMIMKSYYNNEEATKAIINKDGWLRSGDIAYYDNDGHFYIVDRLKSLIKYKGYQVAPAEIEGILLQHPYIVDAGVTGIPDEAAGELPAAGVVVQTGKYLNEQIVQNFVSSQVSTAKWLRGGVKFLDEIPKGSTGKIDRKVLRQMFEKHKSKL

Q: How did the outcome turn out when `O=[N+]([O-])c1nn(-c2ccc3c(c2)OCCO3)n(O)c1=Nc1ccccc1` was run?
A: inactive

Q: Which outcome does the source give for `O=C(Nc1ccc(F)cc1F)c1cc2nc3c(c(C(F)(F)F)n2n1)CCCC3` here?
A: inactive

Q: For `CC(=O)OCC(=O)[C@@]12OC(C)(C)O[C@@H]1CC1C3C[C@H](F)C4=CC(=O)C=CC4(C)[C@@]3(F)C(O)CC12C` (stereo partly drawn), which outcome is on record?
A: inactive

Q: For `Cc1nc(SCC(=O)Nc2nc3ccccc3s2)c(C#N)c(C)c1C`, which outcome is on record?
A: inactive

Q: For `Cc1ccc(C(=O)Nc2sc(C)c(-c3ccccc3)c2C(N)=O)cc1[N+](=O)[O-]`, which outcome is on record?
A: inactive

Q: For `CC(=O)[C@@]1(O)C(C)CC2C3C=C(C)C4=Cc5c(cnn5-c5ccccc5)C[C@]4(C)C3C(O)C[C@@]21C` (stereo partly drawn), which outcome is on record?
A: inactive

Q: With `COC(=O)c1ccccc1NC(=O)c1ccc(-c2ccc(Br)cc2)o1` as the compound, how does the outcome read?
A: inactive

Q: Which outcome does the source give for `COc1cc([C@@H]2c3cc4c(cc3[C@H](O)[C@H]3COC(=O)[C@H]23)OCO4)cc(OC)c1OC` here?
A: inactive
